Source: PubChem BioAssay (NCATS)
Inconclusive results are not listed. Unmarked numbers belong to inactive results. The source made the active and inactive calls. Calls follow the shape of the full dose curve.

assay: Cell Viability - BJ (AID 421); conditions: BJ fibroblast viability, qHTS;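 also: cells exposed to compound for 40 hours at 37 °C before readout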
Text: NIH Chemical Genomics Center [NCGC]
NIH Molecular Libraries Screening Centers Network [MLSCN]
National Institutes of Environmental Health Sciences [NIEHS]
National Toxicology Program [NTP]
We have developed a 1536-well cell-based assay for quantitative high throughput screening (qHTS) against a number of cell lines to determine in vitro cytotoxicity of small molecules. This particular assay uses the BJ cell line from ATCC which is derived from normal human foreskin fibroblasts.
NCGC Assay Protocol Summary:
The CellTiter-Glo luminescent cell viability assay (Promega) is a homogeneous method to measure the number of viable cells in culture. The end point readout of this assay is based on quantitation of intracellular ATP, an indicator of metabolic activity, using the luciferase reaction. Luciferase catalyzes the oxidation of beetle Luciferin to oxyluciferin and light in the presence of ATP. The luminescent signal is proportional to amount of ATP present.
Using the CellTiter-Glo luminescent cell viability assay, the amount of cellular ATP was measured in the BJ cell line with complete culture medium following compound treatment for 40 hours. The assay was performed in opaque white Kalypsys 1536-well plates. In the screen, tamoxifen and doxorubicin were used as positive controls. Library compounds were measured for their ability to cause acute toxicity in the cell line, as reflected by a decrease in intracellular ATP levels, in a concentration-dependent manner. Data were normalized to the controls for basal activity (DMSO only) and 100% inhibition (100 uM tamoxifen). AC50 values were determined from concentration-response data modeled with the standard Hill equation.
qHTS protocol fo CellTiter Glo BJ cellular assay
[Step] [Parameter] [Value] [Description]
1. Reagent; 5 uL; 1500 BJ cells/well
2. Time; 5 hr; 37 °C incubation
4. Controls; 23 nL; Tamoxifen 0.34 uM to 100 uM & Doxorubicin 0.02 nM to 100 uM
5. Time; 40 hr; 37 °C incubation
6. Reagent; 5 uL; CellTiter Glo reagent
7. Time; 20 min; Room Temperature
8. Detection; Luminescence; Viewlux plate reader
Keywords: cell viability, cytotoxicity, BJ cell line, luminescence, NTPHTS, NTPHTS_NCGC, NIEHS, EPA, DSSTox, MLSMR, MLSCN, NIH Roadmap, qHTS, NCGC
Potency is read from the fitted curve at half-maximal effect.

| SMILES | Potency |
| --- | --- |
| C/C(C=O)=C/c1ccccc1 | > 92 µM |
| C=Cc1ccccc1C=C | > 92 µM |
| O=C(O)CNC(=O)c1ccc([N+](=O)[O-])cc1 | > 92 µM |
| CCOc1ccc(NC(C)=O)cc1N | > 92 µM |
| O=Cc1ccc(CO)o1 | > 92 µM |
| CC(CCl)OC(C)CCl (stereo not given) | > 92 µM |
| Clc1ccccn1 | > 92 µM |
| O=[N+]([O-])c1ccc(CCO)cc1 | > 92 µM |
| O=C(O)c1c(Cl)cccc1Cl | > 92 µM |
| Cc1cccc(C(=O)O)c1 | > 92 µM |
| CCCCCCCCCCCCOCC1CO1 (stereo not given) | > 92 µM |
| C=C(C)OC(C)=O | > 92 µM |
| Cc1cccc2ccccc12 | > 92 µM |
| Fc1ccccc1 | > 92 µM |
| Cc1ccc2nc(-c3ccc(N)cc3)sc2c1S(=O)(=O)O | > 92 µM |
| CC/C=C/C#N | > 92 µM |
| CC1=C(/C=C/C(C)=C/C=C/C(C)=C\C=O)C(C)(C)CCC1 | 24.4 µM (active) |
| O=c1[nH][nH]c(=O)c2cc([N+](=O)[O-])ccc12 | > 92 µM |
| O=C(O)c1ccccc1C(=O)O | > 92 µM |
| CCCCC(CC)C(=O)O (stereo not given) | > 92 µM |

| SMILES | Potency |
| --- | --- |
| FC(F)(F)c1cccc(Cl)c1 | > 92 µM |
| CCC(C)=O | > 92 µM |
| NC(=S)NNC(N)=S | > 92 µM |
| Cc1cccc([N+](=O)[O-])c1C(=O)O | > 92 µM |
| Cc1c(C(=O)O)cccc1[N+](=O)[O-] | > 92 µM |
| CCOc1ccccc1N | > 92 µM |
| CCOC(=O)OCC | > 92 µM |
| COc1ccccc1[N+](=O)[O-] | > 92 µM |
| Nc1cc(Cl)c([N+](=O)[O-])cc1O | > 92 µM |
| COc1ccc(N=[N+]([O-])c2ccc(OC)cc2)cc1 | > 92 µM |
| CC(=C/C=C/C(C)=C/C=C/C=C(C)/C=C/C=C(C)/C=C/C(=O)O)/C=C/C(=O)O | > 92 µM |
| CC(=O)CCc1ccccc1 | > 92 µM |
| Cc1ccc(C)o1 | > 92 µM |
| CCC(O)C(C)(C)C (stereo not given) | > 92 µM |
| CC1CCCO1 (stereo not given) | > 92 µM |
| CC(=O)c1ccccc1[N+](=O)[O-] | > 92 µM |
| CCCCCCCCC | > 92 µM |
| COc1cccc2sc(N)nc12 | > 92 µM |
| Cc1ccccc1C=O | > 92 µM |
| c1ccc2c(c1)ccc1ncccc12 | > 92 µM |
